{"source": "ChEMBL document CHEMBL1157539", "about": "“Thousands of chemical starting points for antimalarial lead identification” (Nature, 2010)"}
{"test_system": "Plasmodium falciparum", "test": "GSK_TCMDC: Inhibition of Plasmodium falciparum 3D7 in whole red blood cells, using parasite LDH activity as an index of growth. Test compounds present at 2uM", "assay_type": "functional", "units": {"Inhibition": "%"}}
{"smiles": "O=C(O[C@@H]1CN[C@H](C#Cc2cc3c(Nc4ccc5c(cnn5Cc5ccccc5)c4)ncnc3s2)C1)N1CCCC1", "Inhibition": 99}
{"smiles": "COc1ccc(NC(=O)c2ccc(NC(=O)c3ccc(Cl)cc3)cc2)cc1N1CCN(C)CC1", "Inhibition": 98}
{"smiles": "COc1ccc(-c2cnn3ccc(Nc4cc(OC)c(OC)c(OC)c4)nc23)cc1OC", "Inhibition": 98}
{"smiles": "CCCNC(=O)C1CCN(C(c2ccc(Cl)cc2)c2ccc(Cl)cc2)CC1", "Inhibition": 98}
{"smiles": "COc1ccc(C=Cc2cc(=N)c3ccccc3[nH]2)cc1.I", "Inhibition": 93}
{"smiles": "COc1ccccc1N1CCN(CCCCNC(=O)c2ccc(NC(=O)c3ccc4ccccc4c3)cc2)CC1", "Inhibition": 97}
{"smiles": "CCOCCCNc1sc(S(=O)(=O)c2ccccc2)nc1S(=O)(=O)c1ccc(C)cc1", "Inhibition": 96}
{"smiles": "CC(C)C[C@@H](/C=N/N1CCOC1=O)NC(=O)[C@H](CC(C)C)NC(=O)c1ccc(OCCN2CCOCC2)cc1", "Inhibition": 92}
{"smiles": "CS(=O)(=O)c1ccc(CCNCc2ccc(-c3ccc(CN(C(=O)C4CC(=O)c5ccccc54)C4Cc5ccccc5C4)cc3)nc2)cc1.O=C(O)C(F)(F)F", "note": "(stereo not given)", "Inhibition": 90}
{"smiles": "CC(C)CN1CCCN(Cc2cccc(NC(=O)c3ccc(Cl)c(Cl)c3)c2)CC1.O=C(O)C(F)(F)F", "Inhibition": 91}
{"smiles": "O=C(c1ccc(-c2ccccn2)s1)N1CCc2cc3nccc(N4CCN5CCC[C@H]5C4)c3cc21", "Inhibition": 96}
{"smiles": "CCc1cc(NC2CCN(C)CC2)nc(Nc2cccc(OC)c2)n1", "Inhibition": 93}
{"smiles": "Cc1ccc(CN2CCN(Cc3cccc(NC(=O)c4ccc5ccccc5c4)c3)CC2)cc1C.O=C(O)C(F)(F)F", "Inhibition": 89}
{"smiles": "CC1=C(C(=O)OC(C)C)C(c2ccccc2Cl)C2=C(CC(c3ccccc3)CC2=O)N1", "note": "(stereo not given)", "Inhibition": 93}
{"smiles": "Cl.O=C(N[C@@H](Cc1cc(F)cc(F)c1)[C@H](O)CNCc1cccc(C(F)(F)F)c1)c1cc(C2CCCC2)cc(N2CCCC2=O)c1", "Inhibition": 95}
{"smiles": "O=C(Nc1cc(=O)[nH]c2nc(-c3ccccc3)nn12)C1CCCCC1", "Inhibition": 86}
{"smiles": "Cc1ccccc1Nc1nc(NCCc2ccccc2)nc2ccccc12", "Inhibition": 82}
{"smiles": "O=C(Nc1cccc(-c2cc3ccccc3[nH]2)c1)C1CCN(Cc2ccccc2O)CC1", "Inhibition": 95}
{"smiles": "Cc1cccc2nc(-c3cccc(-c4ccc(CN5CCN(CCO)CC5)cc4)c3)[nH]c12.O=C(O)C(F)(F)F", "Inhibition": 100}
{"smiles": "Cc1cc(NC(=O)c2ccc(-c3ccccc3)cc2)no1", "Inhibition": 83}
{"smiles": "Cc1ccc(-c2ccc3c(c2)C=C(C(=O)NC2CCN(CCNC(=O)c4cccs4)CC2)CCC3)cc1.O=C(O)C(F)(F)F", "Inhibition": 90}
{"smiles": "Cc1c(C(=O)C2CC2CN2CCC(N3CCCC3)CC2)sc2ccccc12", "note": "(stereo not given)", "Inhibition": 94}
{"smiles": "Cc1nc(-c2cccc(Nc3nccc(NCC(O)c4ccccc4)n3)c2)cs1", "note": "(stereo not given)", "Inhibition": 99}
{"smiles": "COc1ccc(-c2cccc(NC(=O)c3ccc(F)cc3)c2)cc1CN1CCCN(C)CC1.O=C(O)C(F)(F)F", "Inhibition": 100}
{"smiles": "O=C(/C=C/c1ccc(Br)cc1)NCCCCCN1CCC(c2c[nH]c3ccccc23)CC1", "Inhibition": 99}
